Consider 19 compounds from PubChem BioAssay (EPA / NIEHS).

In test [1] the target is human Protein Tyrosine Phosphatase Non-receptor Type 1 (PTPN1), PTPN1 (gene 5770) (UniProt P18031). The test is described as follows: NVS_ENZ_hPTPN1: NovaScreen (NVS) Enzymatic Assay for human Protein Tyrosine Phosphatase Non-receptor Type 1 (PTPN1) (AID 2283201). In short, it runs like this:
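Cell-free fluorogenic-substrate activity assay on recombinant enzyme, read 1.33 h after dosing by fluorescence and electrophoretic mobility shift; loss of signal vs DMSO baseline. Primary screen in duplicate at 25 uM, hits then run in concentration-response up to 50 uM.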

For test [2], the target named is Serine/threonine-protein phosphatase PP1-alpha catalytic subunit (Homo sapiens) (UniProt P62136). The test is described as follows: NVS_ENZ_hPPP1CA: NovaScreen (NVS) Enzymatic Assay for human Protein Phosphatase 1 Aatalytic subunit Alpha (PPP1CA) (AID 2283200). The essentials: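 Recombinant enzyme activity read by fluorescence with electrophoretic mobility shift separating substrate from product, 1.33 h after dosing; loss of signal vs DMSO baseline. Primary screen in duplicate at 25 uM; actives retested in concentration-response up to 50 uM.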

For test [3], the target named is Tyrosine-protein phosphatase non-receptor type 11 (Homo sapiens) (UniProt Q06124). Kind of test: NVS_ENZ_hPTPN11: NovaScreen (NVS) Enzymatic Assay for human Protein Tyrosine Phosphatase Non-receptor Type 11 (PTPN11) (AID 2283202). The essentials:
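Recombinant human PTPN11 activity on a fluorescent substrate, with substrate/product separated by electrophoretic mobility shift; read 0.5 h after dosing, loss of signal vs DMSO. Duplicate 25 uM screen, then concentration-response up to 50 uM.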

The target of test [4] is human SRC Proto-Oncogene, Non-receptor Tyrosine Kinase (SRC), SRC (gene 6714) (UniProt P12931). The test is described as follows: NVS_ENZ_hSRC: NovaScreen (NVS) Enzymatic Assay for human SRC Proto-Oncogene, Non-receptor Tyrosine Kinase (SRC) (AID 2283223). In short, it runs like this:
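Cell-free kinase activity assay with fluorescent substrate, product separated by electrophoretic mobility shift, read 1 h after dosing. Duplicate single point at 25 uM, then concentration-response up to 50 uM; loss of signal versus DMSO.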

The target in test [5] is human Phosphoinositide 3-kinase alpha (PI3Ka), PIK3CA (gene 5290) (UniProt P42336). The test is described as follows: NVS_ENZ_hPI3Ka: NovaScreen (NVS) Enzymatic Assay for human Phosphoinositide 3-kinase alpha (PI3Ka) (AID 2283196). In short, it runs like this:
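Fluorescence/mobility-shift readout of substrate conversion by recombinant enzyme, 1 h post-dosing. Primary screen in duplicate at 25 uM; actives (e.g. ≥30% inhibition) retested in singleton concentration-response, top concentration 50 uM.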

Test [6] has as its target human Protein Phosphatase, Mg2+/Mn2+ Dependent 1A (PPM1A), PPM1A (gene 5494) (UniProt P35813). The test is described as follows: NVS_ENZ_hPPM1A: NovaScreen (NVS) Enzymatic Assay for human Protein Phosphatase, Mg2+/Mn2+ Dependent 1A (PPM1A) (AID 2283198). In short, it runs like this:
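Cell-free recombinant PPM1A phosphatase assay with fluorescent substrate, read 1 h after dosing by electrophoretic mobility shift. Chemicals screened in duplicate at 25 uM, then in concentration-response up to 50 uM; loss of activity versus DMSO.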

In test [7] the target is human Sirtuin 2 (SIRT2), SIRT2 (gene 22933) (UniProt Q8IXJ6). Kind of test: NVS_ENZ_hSIRT2: NovaScreen (NVS) Enzymatic Assay for human Sirtuin 2 (SIRT2) (AID 2283217). In short, it runs like this: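 Cell-free recombinant human SIRT2, fluorescent substrate with product separated by electrophoretic mobility shift, 1 hr. Screened in duplicate at 25 uM; hits rerun singly in concentration-response up to 50 uM, relative to DMSO.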

The target of test [8] is Tyrosine-protein phosphatase non-receptor type 13 (Homo sapiens) (UniProt Q12923). Kind of test: NVS_ENZ_hPTPN13: NovaScreen (NVS) Enzymatic Assay for human Protein Tyrosine Phosphatase Non-receptor Type 13 (PTPN13) (AID 2283205). In short, it runs like this:
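Cell-free assay of recombinant human PTPN13 with a fluorescent substrate, product separated by electrophoretic mobility shift and read 0.5 h after dosing. Primary screen at 25 uM in duplicate, then concentration-response up to 50 uM. Loss of signal fitted against DMSO.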

The target in test [9] is human Protein Tyrosine Phosphatase Receptor Type M (PTPRM), PTPRM (gene 5797) (UniProt P28827). Kind of test: NVS_ENZ_hPTPRM: NovaScreen (NVS) Enzymatic Assay for human Protein Tyrosine Phosphatase Receptor Type M (PTPRM) (AID 2283215). In short, it runs like this: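 Cell-free recombinant PTPRM with fluorogenic substrate; product separated from substrate by electrophoretic mobility shift and read by fluorescence, 1.33 h after dosing. Primary screen single concentration (25 uM) in duplicate; actives retested in concentration series; loss of signal versus DMSO.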

Test [10] concerns the target human Sirtuin 3 (SIRT3), SIRT3 (gene 23410) (UniProt Q9NTG7). The test is described as follows: NVS_ENZ_hSIRT3: NovaScreen (NVS) Enzymatic Assay for human Sirtuin 3 (SIRT3) (AID 2283222). In short, it runs like this: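 Cell-free enzyme assay with recombinant protein and fluorescent substrate, product separated by electrophoretic mobility shift; read 1 hour after dosing. Screened in duplicate at 25 uM, then singleton concentration-response up to 50 uM; loss of signal versus DMSO.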

The target of test [11] is Tyrosine-protein phosphatase non-receptor type 14 (Homo sapiens) (UniProt Q15678). The test is described as follows: NVS_ENZ_hPTPN14: NovaScreen (NVS) Enzymatic Assay for human Protein Tyrosine Phosphatase Non-receptor Type 14 (PTPN14) (AID 2283206). The essentials: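 Cell-free recombinant human PTPN14 with fluorescent substrate, read 0.5 h after dosing by fluorescence and electrophoretic mobility shift separating substrate from product. Primary screen at 25 uM in duplicate; hits run to 50 uM maximum; loss of signal versus DMSO.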

Test [12] deals with human Protein Tyrosine Phosphatase Receptor Type F (PTPRF), PTPRF (gene 5792) (UniProt P10586). Kind of test: NVS_ENZ_hPTPRF: NovaScreen (NVS) Enzymatic Assay for human Protein Tyrosine Phosphatase Receptor Type F (PTPRF) (AID 2283213). In short, it runs like this: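 Cell-free fluorescence enzyme assay with recombinant protein and substrate; product separated by electrophoretic mobility shift. Read 1 h after dosing, single 25 uM duplicate screen, then concentration-response up to 50 uM; loss of signal vs DMSO.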

Test [13] deals with human Sirtuin 1 (SIRT1), SIRT1 (gene 23411) (UniProt Q96EB6). Kind of test: NVS_ENZ_hSIRT1: NovaScreen (NVS) Enzymatic Assay for human Sirtuin 1 (SIRT1) (AID 2283219). In short, it runs like this: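 Cell-free recombinant SIRT1 with a fluorescent substrate; substrate and product separated by electrophoretic mobility shift and read by fluorescence intensity, 1 h after dosing. Primary screen at 25 uM in duplicate; hits re-run in concentration-response up to 50 uM, relative to DMSO.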

Test [14] deals with human Tropomyosin Receptor Kinase A (TRKA), NTRK1 (gene 4914) (UniProt P04629). Kind of test: NVS_ENZ_hTrkA: NovaScreen (NVS) Enzymatic Assay for human Tropomyosin Receptor Kinase A (TRKA) (AID 2283224). In short, it runs like this: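 Recombinant human TrkA activity read after 1 h by fluorescence with electrophoretic mobility shift separating substrate and product. Primary screen in duplicate at 25 uM; actives were rerun in concentration-response up to 50 uM. Loss of signal versus DMSO.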

In test [15] the target is rabbit Imidazoline 2 Central (I2C), CKB (gene 100009085) (UniProt P00567). Kind of test: NVS_ENZ_rabI2C: NovaScreen (NVS) Enzymatic Assay for rabbit Imidazoline 2 Central (I2C) (AID 2283228). The essentials:
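Rabbit brain membranes, cell-free; readout by filter-based scintillation counting 1.5 hours after dosing, loss of signal vs DMSO. Initial duplicate test at 25 uM, then concentration-response with 50 uM top concentration.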

The target of test [16] is human Protein Tyrosine Phosphatase Receptor Type B (PTPRB), PTPRB (gene 5787) (UniProt P23467). Kind of test: NVS_ENZ_hPTPRB: NovaScreen (NVS) Enzymatic Assay for human Protein Tyrosine Phosphatase Receptor Type B (PTPRB) (AID 2283211). The essentials:
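Recombinant human PTPRB with a fluorescent substrate, product separated by electrophoretic mobility shift; read 1 h after dosing. Primary screen in duplicate at 25 uM; actives then retested in concentration series; loss of signal versus DMSO.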

In test [17] the target is human Vascular Endothelial Growth Factor Receptor 1 (VEGFR1), FLT1 (gene 2321) (UniProt P17948). Kind of test: NVS_ENZ_hVEGFR1: NovaScreen (NVS) Enzymatic Assay for human Vascular Endothelial Growth Factor Receptor 1 (VEGFR1) (AID 2283226). The essentials: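 Cell-free assay of recombinant human VEGFR1 kinase with substrate, measured 1 h after dosing; fluorescence with electrophoretic mobility-shift separation of substrate and product, referenced to DMSO; primary screen at 25 uM in duplicate, actives then run in concentration series.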

Test [18] deals with human Rho Associated Coiled-coil Containing Protein Kinase 1 (ROCK1), ROCK1 (gene 6093) (UniProt Q13464). Kind of test: NVS_ENZ_hROCK1: NovaScreen (NVS) Enzymatic Assay for human Rho Associated Coiled-coil Containing Protein Kinase 1 (ROCK1) (AID 2283214). The essentials: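 Cell-free recombinant human ROCK1 activity assay; fluorescent substrate and product separated by electrophoretic mobility shift, read 1 h after dosing. Screened in duplicate at 25 uM; loss of signal versus DMSO baseline scored as inhibition.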

SMILES strings stand for the structures. Records with an inconclusive call do not appear. Active and inactive are the calls of the source. How the source made its calls: active means hit-call score of the fitted dose curve at least 0.9, where 1 is the maximum; inconclusive means response in the unintended direction; inactive means score below 0.9.

Tyrosine-protein phosphatase non-receptor type 11 (Homo sapiens), sequence (Q06124 whole entry, looked up): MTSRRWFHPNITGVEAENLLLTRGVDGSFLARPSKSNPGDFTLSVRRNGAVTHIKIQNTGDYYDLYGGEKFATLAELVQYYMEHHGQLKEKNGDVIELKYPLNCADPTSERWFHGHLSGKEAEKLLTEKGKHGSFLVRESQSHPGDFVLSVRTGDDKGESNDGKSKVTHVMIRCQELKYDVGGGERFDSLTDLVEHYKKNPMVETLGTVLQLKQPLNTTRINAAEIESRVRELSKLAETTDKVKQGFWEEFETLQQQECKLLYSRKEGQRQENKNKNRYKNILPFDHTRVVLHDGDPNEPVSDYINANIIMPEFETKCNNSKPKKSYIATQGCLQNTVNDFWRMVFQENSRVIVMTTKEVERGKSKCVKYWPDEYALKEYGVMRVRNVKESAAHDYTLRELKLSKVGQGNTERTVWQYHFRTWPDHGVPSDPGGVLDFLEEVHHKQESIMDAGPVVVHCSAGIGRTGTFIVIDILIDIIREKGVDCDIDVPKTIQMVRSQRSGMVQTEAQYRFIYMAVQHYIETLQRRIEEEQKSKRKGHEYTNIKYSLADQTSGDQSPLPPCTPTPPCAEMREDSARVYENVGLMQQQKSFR
rabbit Imidazoline 2 Central (I2C), CKB (gene 100009085), sequence (P00567 whole entry, looked up): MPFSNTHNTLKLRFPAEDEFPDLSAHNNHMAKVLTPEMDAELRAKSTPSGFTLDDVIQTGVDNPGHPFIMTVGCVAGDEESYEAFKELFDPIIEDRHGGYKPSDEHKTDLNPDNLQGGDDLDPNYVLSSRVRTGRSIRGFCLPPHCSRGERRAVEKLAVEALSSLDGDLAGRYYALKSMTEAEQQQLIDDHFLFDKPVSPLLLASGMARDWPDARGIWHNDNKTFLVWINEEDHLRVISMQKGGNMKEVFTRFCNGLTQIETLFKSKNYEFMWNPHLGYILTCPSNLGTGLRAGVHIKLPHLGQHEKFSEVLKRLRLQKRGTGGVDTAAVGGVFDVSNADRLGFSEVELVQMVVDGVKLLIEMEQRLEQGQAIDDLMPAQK
human Sirtuin 1 (SIRT1), SIRT1 (gene 23411), sequence (Q96EB6 whole entry, looked up): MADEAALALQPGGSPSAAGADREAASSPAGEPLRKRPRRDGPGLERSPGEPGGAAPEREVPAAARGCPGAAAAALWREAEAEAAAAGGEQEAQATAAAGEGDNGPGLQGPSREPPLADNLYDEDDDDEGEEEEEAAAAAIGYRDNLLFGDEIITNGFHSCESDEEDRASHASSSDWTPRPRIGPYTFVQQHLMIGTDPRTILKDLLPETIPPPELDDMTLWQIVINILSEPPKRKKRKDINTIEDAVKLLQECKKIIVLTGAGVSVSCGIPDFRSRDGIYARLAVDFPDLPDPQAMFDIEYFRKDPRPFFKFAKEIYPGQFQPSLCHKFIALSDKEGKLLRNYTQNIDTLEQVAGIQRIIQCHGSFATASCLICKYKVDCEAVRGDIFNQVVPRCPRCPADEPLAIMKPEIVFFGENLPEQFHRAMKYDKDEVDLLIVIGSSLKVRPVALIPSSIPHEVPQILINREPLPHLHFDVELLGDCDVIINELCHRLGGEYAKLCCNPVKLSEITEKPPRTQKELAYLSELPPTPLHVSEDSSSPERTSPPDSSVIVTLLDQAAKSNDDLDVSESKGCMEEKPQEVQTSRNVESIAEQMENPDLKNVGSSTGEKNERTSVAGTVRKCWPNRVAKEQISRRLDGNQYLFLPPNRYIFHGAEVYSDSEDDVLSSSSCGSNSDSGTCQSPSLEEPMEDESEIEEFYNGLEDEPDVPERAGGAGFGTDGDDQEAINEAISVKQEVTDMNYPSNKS
Serine/threonine-protein phosphatase PP1-alpha catalytic subunit (Homo sapiens), sequence (P62136 whole entry, looked up): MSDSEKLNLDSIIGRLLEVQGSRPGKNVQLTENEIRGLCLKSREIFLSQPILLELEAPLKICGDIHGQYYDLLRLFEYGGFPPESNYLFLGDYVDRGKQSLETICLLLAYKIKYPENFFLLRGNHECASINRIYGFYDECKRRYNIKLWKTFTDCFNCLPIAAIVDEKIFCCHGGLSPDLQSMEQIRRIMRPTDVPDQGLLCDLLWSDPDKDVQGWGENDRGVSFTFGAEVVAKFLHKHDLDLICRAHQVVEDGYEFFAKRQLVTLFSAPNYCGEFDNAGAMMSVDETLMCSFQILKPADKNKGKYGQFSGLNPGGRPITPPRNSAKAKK
human SRC Proto-Oncogene, Non-receptor Tyrosine Kinase (SRC), SRC (gene 6714), sequence (P12931 whole entry, looked up): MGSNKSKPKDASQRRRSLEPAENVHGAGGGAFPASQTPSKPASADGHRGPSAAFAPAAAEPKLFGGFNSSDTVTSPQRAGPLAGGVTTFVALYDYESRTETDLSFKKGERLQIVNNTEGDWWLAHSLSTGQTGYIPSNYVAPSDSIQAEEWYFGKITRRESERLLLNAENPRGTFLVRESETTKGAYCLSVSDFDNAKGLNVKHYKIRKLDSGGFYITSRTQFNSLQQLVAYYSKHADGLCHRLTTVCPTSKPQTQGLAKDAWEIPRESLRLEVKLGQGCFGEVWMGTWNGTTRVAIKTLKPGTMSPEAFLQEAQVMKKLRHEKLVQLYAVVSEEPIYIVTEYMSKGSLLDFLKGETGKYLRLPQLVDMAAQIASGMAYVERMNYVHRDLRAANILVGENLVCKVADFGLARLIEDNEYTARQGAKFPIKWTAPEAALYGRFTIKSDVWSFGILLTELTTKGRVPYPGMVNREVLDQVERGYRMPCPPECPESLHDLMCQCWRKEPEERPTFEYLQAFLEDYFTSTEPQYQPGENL
human Sirtuin 3 (SIRT3), SIRT3 (gene 23410), sequence (Q9NTG7 whole entry, looked up): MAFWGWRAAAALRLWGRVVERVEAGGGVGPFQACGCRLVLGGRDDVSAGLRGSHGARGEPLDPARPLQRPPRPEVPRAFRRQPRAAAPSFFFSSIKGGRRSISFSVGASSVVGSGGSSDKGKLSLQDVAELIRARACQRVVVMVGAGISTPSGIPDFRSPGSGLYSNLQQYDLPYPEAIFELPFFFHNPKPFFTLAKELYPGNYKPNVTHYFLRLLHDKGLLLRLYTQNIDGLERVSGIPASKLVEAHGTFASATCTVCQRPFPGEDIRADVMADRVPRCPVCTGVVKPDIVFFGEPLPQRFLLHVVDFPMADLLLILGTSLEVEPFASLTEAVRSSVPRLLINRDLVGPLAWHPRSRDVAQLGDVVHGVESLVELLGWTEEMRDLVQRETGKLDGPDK
human Protein Phosphatase, Mg2+/Mn2+ Dependent 1A (PPM1A), PPM1A (gene 5494), sequence (P35813 whole entry, looked up): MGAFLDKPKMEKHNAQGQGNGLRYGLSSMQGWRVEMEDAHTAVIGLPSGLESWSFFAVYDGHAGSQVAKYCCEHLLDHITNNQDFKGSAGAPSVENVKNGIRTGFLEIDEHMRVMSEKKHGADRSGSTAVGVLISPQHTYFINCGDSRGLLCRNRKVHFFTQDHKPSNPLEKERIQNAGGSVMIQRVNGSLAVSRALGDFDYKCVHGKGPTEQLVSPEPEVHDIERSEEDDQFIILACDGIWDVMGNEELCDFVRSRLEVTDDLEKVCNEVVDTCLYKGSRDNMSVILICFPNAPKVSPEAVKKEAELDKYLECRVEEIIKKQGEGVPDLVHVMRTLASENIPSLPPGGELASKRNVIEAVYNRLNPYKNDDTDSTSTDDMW
human Sirtuin 2 (SIRT2), SIRT2 (gene 22933), sequence (Q8IXJ6 whole entry, looked up): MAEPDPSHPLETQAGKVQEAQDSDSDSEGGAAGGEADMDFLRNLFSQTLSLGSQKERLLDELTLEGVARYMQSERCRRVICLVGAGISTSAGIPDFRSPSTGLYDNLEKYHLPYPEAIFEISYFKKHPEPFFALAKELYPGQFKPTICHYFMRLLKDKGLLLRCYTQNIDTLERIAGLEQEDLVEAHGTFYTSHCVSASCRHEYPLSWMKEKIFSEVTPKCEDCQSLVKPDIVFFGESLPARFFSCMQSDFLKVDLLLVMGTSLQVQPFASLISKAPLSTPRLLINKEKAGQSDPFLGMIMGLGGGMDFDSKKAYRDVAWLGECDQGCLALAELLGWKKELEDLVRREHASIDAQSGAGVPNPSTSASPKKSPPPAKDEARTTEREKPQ
human Protein Tyrosine Phosphatase Non-receptor Type 1 (PTPN1), PTPN1 (gene 5770), sequence (P18031 whole entry, looked up): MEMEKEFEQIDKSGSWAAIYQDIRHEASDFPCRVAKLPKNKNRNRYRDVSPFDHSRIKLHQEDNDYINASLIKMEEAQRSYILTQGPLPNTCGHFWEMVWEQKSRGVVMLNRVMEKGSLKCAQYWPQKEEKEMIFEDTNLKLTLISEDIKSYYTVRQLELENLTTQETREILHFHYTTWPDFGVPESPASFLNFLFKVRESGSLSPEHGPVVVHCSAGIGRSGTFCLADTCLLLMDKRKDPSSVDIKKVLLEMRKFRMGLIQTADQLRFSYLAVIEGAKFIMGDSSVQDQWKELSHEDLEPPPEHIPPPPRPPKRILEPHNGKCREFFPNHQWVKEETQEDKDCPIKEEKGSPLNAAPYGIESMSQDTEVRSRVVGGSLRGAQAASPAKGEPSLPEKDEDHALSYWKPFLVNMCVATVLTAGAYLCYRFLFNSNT
human Tropomyosin Receptor Kinase A (TRKA), NTRK1 (gene 4914), sequence (P04629 whole entry, looked up): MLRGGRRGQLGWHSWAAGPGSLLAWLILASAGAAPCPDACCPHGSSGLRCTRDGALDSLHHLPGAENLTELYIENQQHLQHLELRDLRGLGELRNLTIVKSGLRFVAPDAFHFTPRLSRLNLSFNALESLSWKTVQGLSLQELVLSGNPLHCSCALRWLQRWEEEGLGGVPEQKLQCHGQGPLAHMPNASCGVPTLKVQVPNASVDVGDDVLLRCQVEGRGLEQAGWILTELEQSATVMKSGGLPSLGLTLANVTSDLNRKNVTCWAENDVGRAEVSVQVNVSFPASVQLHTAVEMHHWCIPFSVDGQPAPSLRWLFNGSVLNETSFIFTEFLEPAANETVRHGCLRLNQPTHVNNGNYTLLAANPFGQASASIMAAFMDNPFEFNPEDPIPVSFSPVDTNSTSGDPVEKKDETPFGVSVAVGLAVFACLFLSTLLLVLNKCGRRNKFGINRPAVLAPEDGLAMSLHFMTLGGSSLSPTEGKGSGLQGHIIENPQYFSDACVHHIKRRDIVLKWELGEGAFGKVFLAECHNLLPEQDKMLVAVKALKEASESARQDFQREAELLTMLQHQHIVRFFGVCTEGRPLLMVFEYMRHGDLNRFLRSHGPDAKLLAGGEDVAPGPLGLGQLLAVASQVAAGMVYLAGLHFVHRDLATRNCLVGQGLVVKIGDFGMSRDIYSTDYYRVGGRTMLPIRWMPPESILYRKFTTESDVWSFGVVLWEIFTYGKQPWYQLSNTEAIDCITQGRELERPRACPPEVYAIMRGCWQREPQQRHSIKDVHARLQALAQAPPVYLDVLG

`CC[C@@H]1C[C@H](N(Cc2cc(C(F)(F)F)cc(C(F)(F)F)c2)C(C)=O)c2cc(C(F)(F)F)ccc2N1C(=O)OC(C)C`: the outcome in test [1] was inactive.
`c1ccc2ccccc2c1`: the call in [2], in [3] and in [4] was inactive.
For the compound `CCCCCCCCN(C)CCCCCCCC`, the result in [5], in test [6] and in [7] was inactive.
On to `Cc1cccc2ccccc12`, for which the compound was called inactive in test [4].
In the case of `CCN(CC)C(=O)c1cc(S(=O)(=O)Cc2ccccc2)c(N2CCC(c3ccccc3)CC2)cc1N(CC)CCN(C)C`, the compound was classed as inactive in [8] and in test [9]. For the same compound, in [10], the AC50 was 4.57 µM (active).
As for `CN1C(=O)N(c2ccccc2Br)Cc2cnc(Nc3ccc4c(c3)OCC(CO)O4)nc21` (stereo not drawn), the result in test [1], in [11], in [12] and in test [13] was inactive. Further, the AC50 in test [4] was 0.00229 µM (active); in test [14], 0.493 µM (active).
Consider `Cc1occc1C(=O)Nc1ccc(C(=O)N2CCC(F)(F)/C(=C\C(=O)N3CCC(N4CCCCC4)CC3)c3ccccc32)cc1`, for which the result in test [10] was inactive.
As for `CCOC(=O)O[C@H](C)OC(=O)c1ccc2c(c1)cc(C(=O)NC1CCN(C(C)C)CC1)n2Cc1cc(-c2ccc(Cl)s2)on1`, in test [2], the AC50 is 18.6 µM (active).
`O=C(O)Cn1c(=O)n(Cc2ccc(Br)cc2F)c(=O)c2ccc(Cl)cc21`: the outcome in [7] was inactive.
As for `CC[C@H](NC(=O)c1cc(F)ccc1NS(=O)(=O)c1cccc2cccnc12)c1ccccc1`, in test [2], the compound was called inactive.
In the case of `CCCC(=O)OCCC(C)C`, the compound was classed as inactive in test [15].
`Cc1oc2c(NC(=O)c3c(Cl)cccc3Cl)cccc2c1C(C)(C)O`: the outcome in test [10] and in [15] was inactive.
In the case of `O=C1c2ccccc2C(=O)N1CCc1noc(-c2ccc(CN3CCCCCC3)s2)n1`, the outcome in [3], in [7] and in test [10] was inactive. Further, the AC50 in [15] is 7.93 µM (active).
In the case of `CC(C)(O)c1ccc(CNC(=O)c2cccnc2Oc2ccc3nonc3c2)cc1`, the outcome in test [6] was inactive.
In the case of `O=C1CCC(C2CCCCC2)CC1`, the compound was classed as inactive in [3].
In the case of `CCCCCCCCCC(=O)O`, the call in test [6], in test [16], in [13] and in test [14] was inactive.
With `Cc1cc2c(cc1C(F)(F)F)N(C(=O)Nc1ccc(Oc3cccnc3C)nc1)CC2`, the compound was classed as inactive in [17].
Consider `OCCO`, for which the outcome in test [18] was inactive.
As for `Oc1ccc2ccccc2c1`, the compound was called inactive in test [11] and in test [13].
